Measurements as given in PubChem BioAssay (NCI).
About 83,000 compounds went through this panel and 20% of them were active in at least one assay; those are over-represented in the sample as a whole.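 The endpoint reported here, percent growth, reads 100 for growth as untreated, 0 for no net growth and -100 for all cells dead.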 Unmarked numbers belong to inactive results. Calls of active or inactive are those of the source. How the source made its calls: active means growth percent below 10; inactive means the rest.

The molecules below were run on M14 melanoma (assay: NCI-60 one-dose screen, 48 h (100 = growth as untreated, 0 = no growth, -100 = all killed)). Conditions: 10 µM unless noted.
Molecule `CCOC(=O)c1ccc(NC(=S)NC(=O)c2cccc(NC(=O)c3ccc(C)cc3)c2)cc1` has a growth of 80.7%.
Work on `COC(=O)c1c(C(=O)OC)c2c3ccccc3c3ccccc3n2c1C(=O)C(F)(F)F` yielded a growth of 97%.
`O=C(Nc1ccc(S(=O)(=O)N2CCCCC2)cc1)C(Cl)Cl` showed a growth of 112%.
With `CN(C)c1nc(NCCNS(=O)(=O)c2ccc(C(=O)/C=C/c3ccccc3)cc2)nc(N2CCOCC2)n1` the growth was 84.4%.
For `COc1cc(CNC(=O)C[C@H](C)CCC=C(C)C)ccc1OCc1cn(-c2ccc(Br)cc2)nn1`, the growth was 97.2%.
Molecule `COc1ccc(-n2c(NC(=O)N3CCN(C)CC3)c(C#N)c3ccccc32)cc1` has a growth of 54.4%.
With `O=C1CCC(N2C(=O)c3cccc(NCCCCCC(=O)N4CCN(c5ccc6nc7c(nc6c5C(F)(F)F)C(=O)c5ncccc5C7=O)CC4)c3C2=O)C(=O)N1` (stereo not drawn) the growth was -87.2% (active).
In the case of `O=C(CSc1nc2sc3c(c2c(=O)n1-c1ccc(Cl)cc1)CCCC3)NNC(=O)c1ccc(Br)cc1`, the growth was 71.9%.
Work on `COc1ccc2[nH]c(O)c(N=NC(=O)c3ccc4nc(-c5ccc(Cl)cc5)[nH]c4c3)c2c1` yielded a growth of 59.4%.
`COc1cc(/C=N/NC(=O)c2ccc(OCc3nc4ccc(C)cc4[nH]3)cc2)cc(OC)c1OC` was tested, and the growth was 33%.
Molecule `COc1cc(NC(=O)C(C)C)ccc1C(=O)NC(=S)Nc1ccc(S(N)(=O)=O)cc1` has a growth of 106%.
`COc1c2c(c(Br)c3c1C(CCc1ccccc1)N(C)CC3)OCO2` (stereo not drawn) showed a growth of 29%.
For `COc1ccc(CCC2NCCc3c(Br)c4c(c(OC)c32)OCO4)cc1` (stereo not drawn), the growth was -30.7% (active).
